From PubChem
Sampled rows, rich in hits. Any-hit rate of the full collection: about 2.4%.
D2 PAM-1 – Beta-Arrestin HTS for Positive Allosteric Modulators of the Human D2 Dopamine Receptor: Potentiators. D(2) dopamine receptor (Homo sapiens), P14416. DiscoveRx D2 beta-arrestin cells, luminescence, 90 min; 100% = 57 uM dopamine signal. AID 624464, 2012. 360,000 tested, 0.23% active. potentiation, % (test concentration not listed); in the data active = potentiation above about 50%
Target sequence (P14416 whole entry, looked up): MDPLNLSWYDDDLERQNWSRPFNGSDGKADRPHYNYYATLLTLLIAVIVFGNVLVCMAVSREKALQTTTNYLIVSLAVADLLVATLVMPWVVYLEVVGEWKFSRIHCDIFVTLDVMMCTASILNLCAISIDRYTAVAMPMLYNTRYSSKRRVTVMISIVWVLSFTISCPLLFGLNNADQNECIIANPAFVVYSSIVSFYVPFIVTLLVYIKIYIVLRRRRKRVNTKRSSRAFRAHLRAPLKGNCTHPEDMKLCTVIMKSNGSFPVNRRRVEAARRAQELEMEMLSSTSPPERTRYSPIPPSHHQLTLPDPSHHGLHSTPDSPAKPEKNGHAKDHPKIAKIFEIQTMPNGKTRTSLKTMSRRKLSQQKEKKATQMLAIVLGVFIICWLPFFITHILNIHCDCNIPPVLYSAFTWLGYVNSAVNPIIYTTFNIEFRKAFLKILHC
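D2 cells co-treated with compound plus 50 nM dopamine (EC20) for 90 min at 37 deg C to detect potentiation. Beta-arrestin recruitment was read as enzyme-fragment luminescence after 1 h at ambient temperature. Full response was set by 57 uM dopamine.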
D2 PAM-2 – HTS Assay for Positive Allosteric Modulators of the Human D2 Dopamine Receptor: Primary Screen for Potentiators. HEK293 T-REx D2, calcium flux, EC20 dopamine potentiation. potentiation, % at 10 µM. 340,000 tested, 0.34% active;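 active = potentiation over 3 SD above the plate norm, cut at about 30% in these data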; note: 0% is about no effect
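Tetracycline-induced HEK293 T-REx cells force-coupled to calcium signalling expressed D2; compounds were pin-added after a 10 s baseline, read kinetically 180 s, then an EC20 dopamine challenge followed with a further 180 s calcium read.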
D2 antagonist – HTS Assay for Allosteric Antagonists of the Human D2 Dopamine Receptor: Primary Screen for Antagonists; HEK293 TREx D2 cells, calcium flux, dopamine EC80; inhibition, % at 10 µM; D(2) dopamine receptor (Homo sapiens), P14416; AID 485344, 2010; 340,000 tested, 2% active; in the data active = inhibition above about 30%; inactive = below that, where a call was filed; note: 0% is about no effect
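Inhibition of EC80 dopamine-driven calcium flux, recorded kinetically, defines activity here; cells are a tetracycline-induced HEK293 T-REx line expressing force-coupled D2.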
D2 ag-1 – Beta-Arrestin HTS for Positive Allosteric Modulators of the Human D2 Dopamine Receptor: Agonists | D(2) dopamine receptor (Homo sapiens), P14416 | DiscoveRx PathHunter D2 beta-arrestin, luminescence, 90 min; 100% = 57 uM dopamine signal | activation, % (no concentration beside the values) | 360,000 tested, 0.084% active; in the data active = activation above about 40%
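DiscoveRx PathHunter D2 beta-arrestin cells (2,100/well) attached overnight, then compound-stimulated 90 min at 37 C in HBSS/10 mM HEPES/0.1% Tween-20 buffer; beta-galactosidase complementation read by luminescence after 1 h at ambient temperature. Dopamine 57 uM final (EC100) as control.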
D2 ag-2 – HTS Assay for Allosteric Agonists of the Human D2 Dopamine Receptor: Primary Screen for Agonists; D(2) dopamine receptor (Homo sapiens), P14416; 340,000 tested, 0.53% active; HEK293 T-REx D2 cells, calcium flux agonist mode; AID 485358, 2010; activation, % at 2 µM;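 active = activation over 3 SD above normal in the single-dose calcium agonist read, cut at about 30% in these data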; note: 0% is about no effect
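In this primary screen, compounds producing a positive calcium signal within 180 s of addition to tetracycline-induced, force-coupled HEK293 Trex D2 cells are flagged; cells are dye-loaded with a no-wash calcium kit beforehand.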
Starred values were filed as active, the others as inactive; ? = inconclusive; nt = no result shown.

SMILES	D2 PAM-1	D2 PAM-2	D2 antagonist	D2 ag-1	D2 ag-2
Cc1ccc(NC(=O)C2CCCCC2)cc1C	-24	-7	36*	-1	-1
COc1ccc(CCn2nc(C)c([N+](=O)[O-])c2C)cc1	-6	-16	32*	2	-1
CC1=C(C(=O)Nc2ccccc2)C(c2ccc(C(=O)O)cc2)n2nc(SCC(=O)c3ccc(C)cc3)nc2N1 (centres undefined)	nt	12	nt	nt	nt
CN(CC1CCOCC1)C(=O)c1ccc2nc(Cc3cccc(Cl)c3)oc2c1	12	11	nt	3	nt
COc1ccc(-c2oc3cccnc3c2/C=C/c2ccc(OC)c(OC)c2)cc1	9	-3	30*	-1	1
COc1cc(OC)cc(C(=O)Oc2c(Sc3ccccc3)c(C)nn2C(C)(C)C)c1	nt	1	nt	nt	1
CCCCOC(=O)c1ccc(OC(=O)c2cccnc2)cc1	4	2	31*	-2	0
Nc1nnnn1/N=C/c1cccc(OCc2ccccc2Cl)c1	-20	3	31*	-4	-2
Cc1c(NC(=O)c2cccnc2Cl)c(=O)n(-c2ccccc2)n1C	-6	-8	36*	-5	0
Cc1ccc(C)c(NC(=O)C(=O)NCCc2csc(-c3cccc(F)c3)n2)c1	nt	2	nt	nt	0
COc1ccccc1N1CCN(Cc2cc3c(cc2Br)OCCO3)CC1	-18	-27	104*	-18	-1
NC(=NCc1ccccc1)c1cccc([N+](=O)[O-])c1	-6	1	-11	4	-1
CN(CCC#N)C(=O)COC(=O)c1ccc(Cl)cc1O	0	-6	47*	-2	1
COc1cc(-c2csc(C)n2)ccc1O	-16	-8	0	-1	1
Cc1ccccc1NCC(=O)N/N=C/c1c(C)c(C(=O)c2ccc(Cl)cc2)n2ccccc12	-16	-3	32*	-1	2
O=C(Cc1ccccc1)Nc1ccc(Br)c(Cl)c1	-14	31*	-10	0	-2
C[C@@H]1O[C@@H](Oc2c(-c3ccc(O)c(O)c3)oc3cc(O)cc(O)c3c2=O)[C@H](O)[C@H](O)[C@H]1O	11	nt	nt	-6	nt
O=C(NC(Nc1nc2ccc([N+](=O)[O-])cc2s1)(C(F)(F)F)C(F)(F)F)c1ccccc1Cl	-6	-18	20	-4	15
Cc1ccc(S(=O)(=O)N2CCOCC2)cc1NC(=O)CNCc1ccccc1Cl	14	9	0	8	39*
Cc1ccc(C(=O)OC2CCOC2=O)cc1NC(=O)c1ccco1 (centres undefined)	2	-10	35*	-1	1
FC(F)Oc1ccc(NC(=S)NC2CCCCCCC2)cc1	2	15	33*	-3	2
CCc1noc(C)c1C(=O)NNC(=O)c1nn(C)c(=O)c2ccccc12	-1	-6	57*	-3	0
CCOC(=O)c1ccccc1NC(=O)CSc1nc2ncccc2o1	nt	13	nt	nt	-1
O=C(CCn1c(=O)sc2ccccc21)NCc1cccs1	-14	-6	32*	-1	-1
COc1ccc(Cl)c(N2CCN(CCCNC(=O)Nc3ccc(C)cc3)CC2)c1	-24	-23	36*	3	-1
SMILES	D2 PAM-1	D2 PAM-2	D2 antagonist	D2 ag-1	D2 ag-2
CCCCCCc1cc2cc(-c3nnc(-c4ccccc4OC)o3)c(=O)oc2cc1O	155*	-1	-43	?	110*
CC(C)c1cnc2c(c1SCC(=O)Nc1ccc(C(N)=O)cc1)c(=O)n(C)c(=O)n2C	nt	13	nt	nt	nt
COc1cccc(C(=O)CSc2nc3cccnc3n2C)c1	-3	-3	37*	1	1
CC(=O)C(Cc1ccccc1)NC(=O)CN1CCc2ccccc2C1 (centres undefined)	-15	-8	7	-2	0
CN(C)c1ccc(/C=C/C(=O)c2c(O)c3ccccc3oc2=O)cc1	2	4	-2	4	39*
CC1CC(C)CN(CCOCCSc2ccccc2)C1 (centres undefined)	-30	-21	65*	-3	-1
CC(C)(C)c1cc(OC(=O)c2ccncc2)ccc1O	69*	0	nt	9	nt
Cc1cc(NC(=O)CSc2cn(CCNC(=O)c3ccccc3)c3ccccc23)no1	3	6	3	3	-1
COc1ccc(OC)c(NS(=O)(=O)c2ccc(Br)s2)c1	nt	-9	-3	nt	-1
O=C(O)/C=C/C(=O)NCCc1ccc(Cl)cc1	-8	-7	14	-2	8
Cn1c(NCCc2ccccc2)cc(=O)n(C)c1=O	0	-3	0	0	1
Cc1ccc(Nc2cc(C)nc3nncn23)c(C)c1	nt	nt	nt	nt	-1
CCNc1c2c3c(cccc3n(C)c1=O)C(=O)c1ccccc1-2	-5	-9	21	0	112*
COc1ccc(C(=O)c2cn(Cc3cccc(C)c3)c3cc4c(cc3c2=O)OCCO4)cc1OC	nt	-1	nt	nt	0
COc1ccc(-c2cc(=O)c3cc(C)ccc3[nH]2)cc1	-21	-9	14	-4	0
COc1cc(/C=C2\SC(=Nc3ccc(Cl)c(C(=O)O)c3)NC2=O)c(Br)c(Br)c1O	-1	-1	37*	-4	87*
O=C(COC(=O)C1=NN(c2ccccc2)C(=O)CC1)NCc1ccccc1Cl	13	-5	32*	-3	-1
O=C(CC1SC(N2CCCCC2)=NC1=O)Nc1ccc(C(=O)Nc2ccccc2)cc1 (centres undefined)	-15	2	6	-4	0
COc1ccc(N2CCN(c3ccc4nnc(CCC(=O)Nc5ccc(C)cc5)n4n3)CC2)cc1	-8	8	34*	-5	0
COc1ccc(OC)c(CCNC(=O)c2c(C)nn(-c3ccc(F)cc3)c2-n2cccc2)c1	nt	2	nt	nt	nt
CCOC(=O)N1CCN(C(=O)c2ccc3nc(N4CCCCC4)sc3c2)CC1	4	10	12	2	0
CCCCCCCCC(=O)N/N=C(\C)c1ccc(O)cc1O	-23	-28	49*	-1	-1
